This note sets out measurements from the supplement of paper PMC6331611.

This experiment deals with Salmonella enterica serovar Typhimurium SL1344. Description: normalized intracellular growth (luminescence, IQM-normalized) in RAW264.7 macrophages (fraction of plate interquartile mean); higher = more bacterial growth (less inhibition). Conditions: 10 µM.

Structures are written as SMILES. Several values for one entry are separate records, joined by “and”; a condition that tells them apart may be missing. Equal values may be shown once. ± gives the standard deviation of the averaged measurements. Whole data set: some 1,600 compounds, median “normalized intracellular growth (luminescence, IQM-normalized) in RAW264.7 macrophages” near 1, cut for the lowest 2% near 0.43. Many of the other results were omitted from the sample, so the lowest values are more common in it than they were.

Take `O=C(O)c1cn(C2CC2)c2cc(N3CCNCC3)c(F)cc2c1=O`: the normalized intracellular growth is, setting by setting: (time point: T3 (3 h)) 1.14 ± 0.019; (time point: Tfinal (~6 h)) 0.0127 ± 0.00088.
Turning to `C[C@]12C=CC(=O)C=C1CC[C@@H]1[C@@H]2[C@@H](O)C[C@@]2(C)[C@H]1CC[C@]2(O)C(=O)COC(=O)CCC(=O)O`, the normalized intracellular growth is, setting by setting: (time point: T3 (3 h)) 1.02 ± 0.016; (time point: Tfinal (~6 h)) 0.815 ± 0.11.
For `COc1cc2c3cc1Oc1cc(ccc1O)C[C@@H]1c4c(cc(OC)c(O)c4Oc4ccc(cc4)C[C@@H]3N(C)CC2)CC[N+]1(C)C`, the normalized intracellular growth is, setting by setting: (time point: T3 (3 h)) 0.937 ± 0.083; (time point: Tfinal (~6 h)) 0.976 ± 0.16.
As for `CCC(=O)O[C@H]1[C@H](O[C@@H]2[C@@H](C)[C@H](O[C@H]3C[C@@](C)(OC)[C@@H](O)[C@H](C)O3)[C@@H](C)C(=O)O[C@H](CC)[C@@](C)(O)[C@H](O)[C@@H](C)C(=O)[C@H](C)C[C@@]2(C)O)O[C@H](C)C[C@@H]1N(C)C`, the normalized intracellular growth by setting is: (time point: T3 (3 h)) 0.792 ± 0.092; (time point: Tfinal (~6 h)) 0.901 ± 0.065.
The corresponding values for `FC(F)(F)C(Cl)Br` (stereo not drawn) are 1 ± 0.049 and 1.08 ± 0.18.
For the molecule `NC(=O)CCCCC1CCSS1` (stereo not drawn), the normalized intracellular growth reads like this: (time point: T3 (3 h)) 0.996 ± 0.093; (time point: Tfinal (~6 h)) 0.817 ± 0.12.
Turning to `CS(=O)(=O)c1ccc([C@@H](O)[C@@H](CF)NC(=O)C(Cl)Cl)cc1`, the normalized intracellular growth runs as follows: (time point: T3 (3 h)) 1.27 ± 0.096; (time point: Tfinal (~6 h)) 0.22 ± 0.17.
On to `CCCCC(CC)CN=C(N)N=C(N)NCCCCCCNC(N)=NC(N)=NCC(CC)CCCC` (stereo not drawn), for which the normalized intracellular growth (time point: T3 (3 h)) is 0.994 ± 0.063 and the normalized intracellular growth (time point: Tfinal (~6 h)) came out at 1.1 ± 0.035.
On to `CSCC[C@H](NC(=O)[C@H](Cc1c[nH]c2ccccc12)NC(=O)CCNC(=O)OC(C)(C)C)C(=O)N[C@@H](CC(=O)O)C(=O)N[C@@H](Cc1ccccc1)C(N)=O`, for which the normalized intracellular growth by setting is: (time point: T3 (3 h)) 1 ± 0.04; (time point: Tfinal (~6 h)) 0.827 ± 0.23.
As for `CC[C@H]1OC(=O)[C@H](C)[C@@H](O[C@H]2C[C@@](C)(OC)[C@@H](O)[C@H](C)O2)[C@H](C)[C@@H](O[C@@H]2O[C@H](C)C[C@H](N(C)C)[C@H]2O)[C@](C)(O)C[C@@H](C)C(=O)[C@H](C)[C@@H](O)[C@]1(C)O`, the normalized intracellular growth (time point: T3 (3 h)) was 0.964 and 0.725; the normalized intracellular growth (time point: Tfinal (~6 h)) is 0.913 and 0.963.
With `C[C@H]1COc2c(C3(N)CC3)c(F)cc3c(=O)c(C(=O)O)cn1c23`, the normalized intracellular growth is 1.36 ± 0.11 (time point: T3 (3 h)) and 0.00812 ± 0.0004 (time point: Tfinal (~6 h)).
On the same counts, the results for `CCCCCC(C)N` (stereo not drawn) are 0.993 ± 0.077 and 0.979 ± 0.12.
`CC[C@H]1OC(=O)[C@H](C)C(=O)[C@H](C)[C@@H](O[C@@H]2O[C@H](C)C[C@H](N(C)C)[C@H]2O)[C@](C)(OC)C[C@@H](C)C(=O)[C@H](C)[C@H]2N(CCCCn3cnc(-c4cccnc4)c3)C(=O)O[C@]12C`: the normalized intracellular growth reads like this: (time point: T3 (3 h)) 1.01 ± 0.086; (time point: Tfinal (~6 h)) 0.0132 ± 0.0042.
The corresponding values for `CCOc1ccc(Cc2nccc3cc(OCC)c(OCC)cc23)cc1OCC` are 0.925 ± 0.09 and 0.43 ± 0.11.
For the molecule `NC(=O)c1ccc([N+](=O)[O-])cc1Cl`, the normalized intracellular growth is, setting by setting: (time point: T3 (3 h)) 1.06 ± 0.052; (time point: Tfinal (~6 h)) 1.18 ± 0.017.
As for `CCCCCN(C)CCC(O)(P(=O)(O)O)P(=O)(O)O`, the normalized intracellular growth reads like this: (time point: T3 (3 h)) 0.886 ± 0.014; (time point: Tfinal (~6 h)) 0.0897 ± 0.012.
With `CC(O)CC(C)(C)O` (stereo not drawn), the normalized intracellular growth amounted to 1.05 ± 0.086 (time point: T3 (3 h)) and 0.769 ± 0.19 (time point: Tfinal (~6 h)).
Turning to `O=C1c2ccccc2C(=O)C1c1ccc(Br)cc1`, the normalized intracellular growth reads like this: (time point: T3 (3 h)) 1.08 ± 0.047; (time point: Tfinal (~6 h)) 1.15 ± 0.21.
The corresponding values for `O=C(O)c1cc(O)c2c(c1)[C@H]([C@H]1c3cc(C(=O)O)cc(O)c3C(=O)c3c(O[C@@H]4O[C@H](CO)[C@@H](O)[C@H](O)[C@H]4O)cccc31)c1cccc(O[C@@H]3O[C@H](CO)[C@@H](O)[C@H](O)[C@H]3O)c1C2=O` are 0.957 ± 0.08 and 0.961 ± 0.026.
As to `OCc1ccccc1O`, the normalized intracellular growth by setting is: (time point: T3 (3 h)) 1.07 ± 0.017; (time point: Tfinal (~6 h)) 1.01 ± 0.022.
On the same counts, the results for `CC[C@H]1OC(=O)[C@H](C)[C@@H](O[C@H]2C[C@@](C)(OC)[C@@H](O)[C@H](C)O2)[C@H](C)[C@@H](O[C@@H]2O[C@H](C)C[C@H](N(C)C)[C@H]2O)[C@](C)(O)C[C@@H](C)/C(=N\OCOCCOC)[C@H](C)[C@@H](O)[C@]1(C)O` are 1.06 ± 0.03 and 0.825 ± 0.42.
The corresponding values for `COC(=O)/C=C/C(=O)OC` are 0.935 ± 0.047 and 0.937 ± 0.028.
On to `CCN(CC)CCNC(=O)c1ccc(NC(C)=O)cc1`, for which the normalized intracellular growth stood at 1.03 ± 0.065 (time point: T3 (3 h)) and 1 ± 0.12 (time point: Tfinal (~6 h)).
For the molecule `CCCCCCc1ccc(O)cc1O.Nc1c2ccccc2nc2ccccc12`, the normalized intracellular growth is, setting by setting: (time point: T3 (3 h)) 0.891 ± 0.014; (time point: Tfinal (~6 h)) 1.07 ± 0.012.
For `Nc1nc(N)c2nc(CNc3ccc(C(=O)N[C@@H](CCC(=O)O)C(=O)O)cc3)cnc2n1`, the normalized intracellular growth (time point: T3 (3 h)) came to 0.994 ± 0.021 and the normalized intracellular growth (time point: Tfinal (~6 h)) was 1.09 ± 0.15.
As for `CCCCCCCCCCC[C@@H](C[C@@H]1OC(=O)[C@H]1CCCCCC)OC(=O)[C@H](CC(C)C)NC=O`, the normalized intracellular growth reads like this: (time point: T3 (3 h)) 0.987 ± 0.091; (time point: Tfinal (~6 h)) 1.21 ± 0.048.
For `CN1CC(=O)N2[C@H](c3ccc4c(c3)OCO4)c3[nH]c4ccccc4c3C[C@@H]2C1=O`, the normalized intracellular growth runs as follows: (time point: T3 (3 h)) 1.06 ± 0.072; (time point: Tfinal (~6 h)) 0.783 ± 0.27.
On to `O=S(=O)(O)CCSSCCS(=O)(=O)O`, for which the normalized intracellular growth by setting is: (time point: T3 (3 h)) 1.02 ± 0.061; (time point: Tfinal (~6 h)) 0.986 ± 0.18.
Regarding `N[C@@H](CCC(=O)N[C@@H](CS)C(=O)NCC(=O)O)C(=O)O`, the normalized intracellular growth (time point: T3 (3 h)) stood at 1.1 ± 0.056 and the normalized intracellular growth (time point: Tfinal (~6 h)) was 0.832 ± 0.11.
On the same counts, the results for `CCOc1nc2cccc(C(=O)O)c2n1Cc1ccc(-c2ccccc2-c2nnn[nH]2)cc1` are 0.992 ± 0.057 and 1.04 ± 0.034.
For the molecule `CC(=O)[C@@]1(O)CC[C@H]2[C@@H]3C=C(Cl)C4=CC(=O)[C@@H]5C[C@@H]5[C@]4(C)[C@H]3CC[C@@]21C`, the normalized intracellular growth came to 1.06 ± 0.049 (time point: T3 (3 h)) and 0.762 ± 0.26 (time point: Tfinal (~6 h)).
The corresponding values for `OC[C@@H](O)[C@@H](O)CO` are 0.947 ± 0.1 and 1.08 ± 0.11.
With `C[C@H](N[C@@H](CCc1ccccc1)C(=O)O)C(=O)N1Cc2ccccc2C[C@H]1C(=O)O`, the normalized intracellular growth (time point: T3 (3 h)) came out at 1.03 ± 0.079 and the normalized intracellular growth (time point: Tfinal (~6 h)) is 1.08 ± 0.12.
With `C[C@]12C=CC(=O)C=C1CC[C@@H]1[C@@H]2[C@@H](O)C[C@@]2(C)[C@H]1CC[C@]2(O)C(=O)CO`, the normalized intracellular growth is, setting by setting: (time point: T3 (3 h)) 0.8 ± 0.15; (time point: Tfinal (~6 h)) 0.888 ± 0.078.
As to `O=C([O-])[C@H]1/C(=C/CO)O[C@@H]2CC(=O)N21.[Li+]`, the normalized intracellular growth was 1.02 ± 0.099 (time point: T3 (3 h)) and 0.812 ± 0.11 (time point: Tfinal (~6 h)).
In the case of `Cc1c2oc3c(C)ccc(C(=O)N[C@@H]4C(=O)N[C@H](C(C)C)C(=O)N5CCC[C@H]5C(=O)N(C)CC(=O)N(C)[C@@H](C(C)C)C(=O)O[C@@H]4C)c3nc-2c(C(=O)N[C@@H]2C(=O)N[C@H](C(C)C)C(=O)N3CCC[C@H]3C(=O)N(C)CC(=O)N(C)[C@@H](C(C)C)C(=O)O[C@@H]2C)c(N)c1=O`, the normalized intracellular growth runs as follows: (time point: T3 (3 h)) 0.861 ± 0.057; (time point: Tfinal (~6 h)) 1.05 ± 0.12.
For `C[C@H]1C[C@@H]2[C@H]([C@@H](O)C[C@@]3(C)[C@H]2CC[C@]3(O)C(=O)CO)[C@@]2(C)C=CC(=O)C=C12`, the normalized intracellular growth (time point: T3 (3 h)) was 1.07 ± 0.02 and the normalized intracellular growth (time point: Tfinal (~6 h)) is 0.417 ± 0.054.
Regarding `CCCCC1=NC2(CCCC2)C(=O)N1Cc1ccc(-c2ccccc2-c2nnn[nH]2)cc1`, the normalized intracellular growth is, setting by setting: (time point: T3 (3 h)) 1.06 ± 0.014; (time point: Tfinal (~6 h)) 1.14 ± 0.22.
Regarding `C#C[C@]1(OC(C)=O)CC[C@H]2[C@@H]3CCC4=CC(=O)CC[C@@H]4[C@H]3CC[C@@]21C`, the normalized intracellular growth by setting is: (time point: T3 (3 h)) 1.03 ± 0.046; (time point: Tfinal (~6 h)) 0.972 ± 0.043.
The molecule `C=C(C)[C@H]1CC=C(C)CC1` had a normalized intracellular growth (time point: T3 (3 h)) of 0.96 ± 0.013 and a normalized intracellular growth (time point: Tfinal (~6 h)) of 1.1 ± 0.098.
In the case of `CC/C=C\C/C=C\C/C=C\C/C=C\C/C=C\C/C=C\CCC(=O)O`, the normalized intracellular growth was determined as 0.977 ± 0.069 (time point: T3 (3 h)) and 1.02 ± 0.09 (time point: Tfinal (~6 h)).
On the same counts, the results for `CO[C@H]1C[C@H](O[C@@H]2/C(C)=C/C[C@@H]3C[C@@H](C[C@]4(CC[C@H](C)[C@@H](C5CCCCC5)O4)O3)OC(=O)[C@@H]3C=C(C)/C(=N/O)[C@H]4OC/C(=C\C=C\[C@@H]2C)[C@]43O)O[C@@H](C)[C@@H]1O` are 1.01 ± 0.064 and 1.16 ± 0.094.
`CC[C@H]1OC(=O)[C@H](C)[C@@H](O[C@H]2C[C@@](C)(OC)[C@@H](O)[C@H](C)O2)[C@H](C)[C@@H](O[C@@H]2O[C@H](C)C[C@H](N(C)C)[C@H]2O)[C@](C)(O)C[C@@H](C)CN(C)[C@H](C)[C@@H](O)[C@]1(C)O` displayed a normalized intracellular growth (time point: T3 (3 h)) of 1.05 ± 0.039 and a normalized intracellular growth (time point: Tfinal (~6 h)) of 0.00697 ± 0.00054.
On the same counts, the results for `CCCCC(CC)COC(=O)CC(C(=O)OCC(CC)CCCC)S(=O)(=O)O` (stereo not drawn) are 0.943 ± 0.069 and 0.958 ± 0.027.
